Compound activity deposited in PubChem BioAssay by National Center for Advancing Translational Sciences (NCATS).
BRCA1 expr act = activators of BRCA1 expression; MCF7-BRCA1-FFLuc reporter, luminescence, 48 h; response scale: scaled: vehicle 0%, 10 µM genistein 100%; Potency, µM (series often up to 46.1 µM), for inactives: at the highest dose activation, hits mostly activators; AID 624202; hit rate 1.1% among 380,000; further: nearly all actives have a fitted effect of over 80% in size
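Reporter cells (MCF7, BRCA1 promoter-firefly luciferase) received library compounds across a concentration series for 48 h. End-point luminescence was measured and concentration-effect curves derived after normalization.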
HEK293 tox = cytotoxicity in counter-screen for GLP-1R inverse agonists. HEK293 cAMP-luciferase reporter cells, luminescence, 24 h. AID 624418. hit rate 0.13% among 410,000. Potency, µM (titrated, usually from 38.3 µM), without a hit: top-dose activity change, negative = inhibition, most hits filed as inhibitors;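 further: loss of luciferase light is scored as toxicity; on the % scale 0 is the no-effect control and ±100 the full control effect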
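1536-well qHTS counterscreen of the MLSMR; 200 cells/uL, 12 h pre-incubation, 23 nL cpd, 24 h at 37 deg C 5% CO2, luciferase detection reagent, 12 min RT, luminescence. Inhibition = undesired.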
GLP1R ag = agonists of human GLP-1 receptor. Potency, µM (titrated, usually from 45.6 µM), for the others: top-dose activation, actives largely listed as activators. HEK293 GLP-1R CRE-luciferase, luminescence, 4-6 h; cells express a hypersensitive GLP-1R form. hit rate 0.007% among 380,000; further: % of control where 0% means no effect
Target sequence (P43220 whole entry, looked up): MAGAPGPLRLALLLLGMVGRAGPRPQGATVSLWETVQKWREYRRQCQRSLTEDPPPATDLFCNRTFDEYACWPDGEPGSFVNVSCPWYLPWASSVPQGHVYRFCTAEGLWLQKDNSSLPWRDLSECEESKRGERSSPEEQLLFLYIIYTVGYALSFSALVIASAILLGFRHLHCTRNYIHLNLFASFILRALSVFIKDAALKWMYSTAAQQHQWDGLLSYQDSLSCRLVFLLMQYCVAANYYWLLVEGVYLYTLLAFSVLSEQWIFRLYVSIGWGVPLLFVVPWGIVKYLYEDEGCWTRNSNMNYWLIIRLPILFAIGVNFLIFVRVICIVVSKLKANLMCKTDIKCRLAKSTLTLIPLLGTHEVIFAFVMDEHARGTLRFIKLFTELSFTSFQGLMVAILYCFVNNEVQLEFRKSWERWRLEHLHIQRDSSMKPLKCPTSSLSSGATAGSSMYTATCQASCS
GLP-1R inv ag = inverse agonists of human GLP-1 receptor; P43220; HEK293 GLP-1R CRE-luciferase, luminescence, 24 h; GLP-1R form is constitutively active; Potency, µM (highest dose often 38.3 µM), inactives show at the highest dose activity change, negative = inhibition, hits mostly inhibitors; hit rate 1.6% among 410,000; further: on the % scale 0 is the no-effect control and ±100 the full control effect; nearly all actives have a fitted effect of over 55% in size
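Cells are plated, allowed 12 hours at 37 deg C, then treated with compounds for 24 hr before luciferase detection reagent is added and luminescence is read after 12 min at room temperature. The HEK293 line carries constitutively active GLP-1R with a cAMP-responsive reporter.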
* marks the source's active call; other numbers are inactive results; ? = inconclusive; . = no result shown; [ ] = remark or other dose. Sampled rows, rich in hits. Any-hit rate of the full collection: about 2.6%. The call rests on the fitted dose curve; in most records, active means well fitted curve in the direction sought with a large enough effect; inconclusive means small, poorly fitted or top-dose-only effect, or another doubt; inactive means no such curve, though single readings can be large; an effect the other way counts as inactive or inconclusive. Potency means the concentration at half of the fitted maximal effect.

SMILES	BRCA1 expr act	HEK293 tox	GLP1R ag	GLP-1R inv ag
O=c1c(N2CCc3ccccc3C2)csc2ccc(Br)cc12	.	39%	.	4%
CCN(CC)S(=O)(=O)c1cccc(NC(=O)CCNC(=O)c2ccc([N+](=O)[O-])cc2)c1	11%	2%	0%	-10%
COc1ccc(/C=C2\SC(=O)N(CCNC(=O)C3CC4C=CC3C4)C2=O)cc1 (centres undefined)	5.6µM*	-6%	9%	?
O=C(NC1CCCC1)c1ccccc1OCc1ccccc1	-29%	2%[0.307 µM]	20%	1%[0.307 µM]
Cc1nc2c(ccc3nc(NC(=O)c4ccc5c(c4)OCCO5)sc32)s1	2.8µM*	2%	1%	0%
Cc1ccc(CNCc2ccc3c(c2)n(C)c(=O)n3C)cc1	.	-2%	.	0%
COC(=O)c1ccc(C(=O)OC)c(NC(=O)c2cnn3c(C(F)F)cc(-c4ccc(C)cc4)nc23)c1	-8%	1%	0%	9%
O=C(/C=C/c1ccccc1)Nc1ccc(Cl)cn1	3.5µM*	?	0%	-25%
C=CCn1c(C)c(C(C)=O)c(N2CCN(C(c3ccccc3)c3ccccc3)CC2)nc1=S	-62%	?	8%	7.1µM*
COc1ccccc1NC(=O)Nc1ccc2c(c1)nnn2C	95%	8%	-4%	4%
O=C(NC1(C(F)(F)F)C(=O)Nc2c1c(=O)[nH]c(=O)n2-c1ccc(Cl)cc1)c1ccccc1F (centres undefined)	.	-5%	.	6%
CN(C(=O)COC(=O)c1cc(=O)[nH]c2ccccc12)c1ccccc1	-5%	7%	3%	6%
Cc1ccc(C(=O)NCC(=O)NC23CC4CC(CC(C4)C2)C3)cc1	6.3µM*	21%	-4%	-3%
CS(=O)(=O)N1CCN(c2nc3ccccc3s2)CC1	13µM*	5%	0%	0%
CCc1ccc(NC(=S)NC(=O)c2c(-c3ccccc3Cl)noc2C)cc1	-16%	-7%	11%	10µM*
C[C@H]1CN([C@@H](C)CO)C(=O)Cc2cc(NC(=O)CCC(F)(F)F)ccc2O[C@H]1CN(C)Cc1ccc(C(F)(F)F)cc1	-68%	-11%	-3%	10µM*
O=c1[nH]c(NCCO)nc2c1C1(CCCC1)Cc1ccccc1-2	-34%	-14%	-10%	-6%
O=C(COc1ccc2c(c1)OCO2)Nc1ccccc1C(F)(F)F	10µM*	1%	27%	?
C[C@H]1CN([C@@H](C)CO)C(=O)Cc2cc(NC(=O)C3CC3)ccc2O[C@H]1CN(C)Cc1ccc(Oc2ccccc2)cc1	-48%	-8%	-3%	10µM*
COc1ccc(/C=N\n2nnc3ccccc32)cc1	?	-4%	0%	5.6µM*
CCn1cc(C(=O)NCCCN2CCCC(C)C2)c(=O)c2cc(S(=O)(=O)N3CCc4ccccc4C3)ccc21 (centres undefined)	-1%	-26%	11%	10µM*
Cn1c(=N)n(CC(=O)c2ccc(Cl)c(Cl)c2)c2ccccc21	-50%	13%	-8%	7.1µM*
N#CC1c2ccccc2C=CN1C(=O)N(c1ccccc1)c1ccccc1 (centres undefined)	-89%	?	-32%	?
COc1ccc(OCc2ccc(/C=N\NC(=O)c3sccc3C)o2)cc1	13µM*	-2%	6%	23%
Cc1cccc(C(=O)Nc2ccc3oc(-c4ccncc4)nc3c2)c1	.	5%	.	1%
SMILES	BRCA1 expr act	HEK293 tox	GLP1R ag	GLP-1R inv ag
CO[C@H](C(=O)[C@@H](O)[C@@H](C)O)C1Cc2cc3cc(O[C@H]4C[C@@H](O[C@H]5C[C@@H](O)[C@H](O)[C@@H](C)O5)[C@@H](O)[C@@H](C)O4)c(C)c(O)c3c(O)c2C(=O)[C@H]1O[C@H]1C[C@@H](O[C@H]2C[C@@H](O[C@H]3C[C@](C)(O)[C@H](O)[C@@H](C)O3)[C@H](O)[C@@H](C)O2)[C@H](O)[C@@H](C)O1 (some centres undefined)	.	.	-1%	.
Cc1cccc(NC(=O)C2CCCN(S(=O)(=O)c3c(C)n[nH]c3C)C2)c1 (centres undefined)	-1%	-9%	0%	6%
O=C(COc1ccccc1)NC1CCCCC1	32%	7%	-5%	0%
O=S1(=O)c2ccccc2OC(COCc2ccccc2)CN1Cc1ccccc1 (centres undefined)	-16%	6%	-2%	?
CC(=O)Nc1nc(C)c(C(C)=O)s1	-29%	-9%	1%	2%
O=C(CCC(=O)N1Cc2ccccc2Oc2ncccc21)NCc1ccccc1Cl	.	0%	.	-15%
COC(=O)N/N=C/c1cccs1	8%	-11%	8%	1%
O=C(Nc1ccc(C(=O)N2CCOCC2)cc1)Nc1cccc(Cl)c1	11µM*	-19%	6%	?
CCNc1ncnc2c1cnn2C1CCCO1 (centres undefined)	-3%	0%	6%	21%
